# Data taken from PubChem BioAssay (NCI).
# About 83,000 compounds went through this panel and 20% of them were active in at least one assay; those are over-represented in the sample as a whole.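 Results are percent growth after 48 hours of single-concentration exposure. 100 means growth as in untreated cells, lower positive values show inhibition; negative values down to -100 show cell death.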 Values without a mark were called inactive. Activity calls are given as the source filed them. Rule for the calls: active = growth percent below 10; inactive = the rest.
# System: SK-MEL-2 melanoma
# Test: NCI-60 one-dose screen, 48 h (100 = growth as untreated, 0 = no growth, -100 = all killed)
# Details: 10 µM unless noted
row,Compound,growth
1,CCOP1(=O)CC(C)=C(Cl)C(P(=O)(O)O)C1 (stereo unspecified),109%
2,O=C(O)CC1Cc2ccccc2C1C(=O)O (stereo unspecified),101%
3,Nc1cc2c(cc1Br)[nH]c(=O)c1ccccc12,40.2%
4,CCc1ccc(C(=Nc2ccc(N(C)C(=O)CN3CCN(C)CC3)cc2)c2c(O)[nH]c3ccc(C(=O)OC)cc23)cc1,-55.4% (active)
5,N#CCCCCCCCCCCC#N,108%
6,O=C1CSC(c2ccccc2Cl)N1c1nnc(-c2ccncc2)o1 (stereo unspecified),101%

# System: EKVX NSCLC
# Test: as above
# Details: 10 µM
row,Compound,growth
1,COc1nc(OC)nc(-c2cc(C(=O)c3ccc(Br)cc3)n3cc(C)cc(C)c23)n1,68.1%
2,CC(=O)OCC(=O)[C@@]1(O)[C@H](C)C[C@H]2[C@@H]3C=C(C)C4=Cc5c(cnn5-c5ccc(F)cc5)C[C@]4(C)[C@H]3[C@@H](O)C[C@@]21C,28.5%
3,Brc1c(-c2ccncc2)nc2n1CCS2,110%
4,CC(=O)/C(=C\c1c(-c2ccccc2)[nH]c2ccccc12)S(=O)(=O)c1ccccc1,27.9%
5,COc1ccc(/C=N/c2cc(C(C)(C)C)nn2-c2ccccc2)cc1,104%
6,CCC1(CC)C(OC)NC(Br)=C(C#N)C1(C#N)C(N)=O (stereo unspecified),103%
7,COc1ccc(CN2C(=O)/C(=C\C(=O)c3ccc(OCCN4CCCC4)cc3)c3ccccc32)cc1,96.4%
8,COc1ccc(/C=C2\SC(=O)N(Cc3cc(=O)oc4ccc(OC)cc34)C2=O)cc1,79.3%
9,c1cc(C2CCCCC2)ccc1OCCCCCCN1CCNCC1,90.5%
10,COc1cc(/C=C/C(=O)/C=C(/C=C/c2ccc(OC(C)=O)c(OC)c2)OB(F)F)ccc1OC(C)=O,76.1%
11,Cc1c([C@H](C(Cl)Cl)[C@H](O)[C@H]2C[C@H](C)C(=O)O2)ccc2c1C(=O)[C@H]1[C@H]2C[C@@H](Br)[C@@]23O[C@@H](CO[C@H]2O)CC13C (stereo partly specified),27.7%
12,O=C1/C(=N\c2cc(=O)[nH]n2S(=O)(=O)c2ccccc2)Nc2ccccc21,101%
13,N=C(N)c1ccc(-c2ccc(-c3ccc(Cl)cc3)s2)s1,-70.7% (active)
14,COc1cc([C@@H]2c3cc4c(cc3[C@H](O)[C@H]3COC[C@@H]23)OCO4)cc(OC)c1OC,109%
15,O=Nc1c(-c2c(O)[nH]c3cc(Br)ccc23)[nH]c2ccccc12,29.8%
16,CC(C)(C)C(=O)OCOP(=O)(OCOC(=O)C(C)(C)C)C1CC(O)N(O)C1=O (stereo unspecified),66%
17,CC1(C)CC(=O)C2=C(C1)Oc1nc(N)c(C#N)c(N)c1C2c1ccc(F)cc1 (stereo unspecified),97.4%
18,O=C1c2cc([N+](=O)[O-])ccc2-c2cc(Cl)c(NC(=O)C(F)(F)F)cc21,73.3%
19,COc1ccc(CNCCCN2C(=O)c3ccc4c5c(ccc(c35)C2=O)C(=O)N(CCCNCc2ccc(OC)c(OC)c2OC)C4=O)c(OC)c1OC,-77.2% (active)
20,O=C(Nc1ccccc1)Nc1ccc(Nc2ncnc3sc4c(c23)CCCC4)cc1,102%

row,Compound,growth
1,O=S(=O)(Cc1cccc2c(CS(=O)(=O)c3ccc(Cl)cc3)cccc12)c1ccc(Cl)cc1,82.4%
2,COc1cc(CNC(=O)CCCC/C=C/C(C)C)ccc1OCc1nnc(Nc2ccccc2F)o1,77.1%
3,Nc1nc2c(c3ncncc13)C(c1cccc(C(F)(F)F)c1)Cc1ncncc1-2 (stereo unspecified),48%
4,Cn1cnc2nc[nH]c2c1=S,113%
5,O=C(O)c1ccc(-c2nn(-c3ccc(C(=O)O)cc3)cc2CNc2ccc(Br)cc2)cc1,101%
6,O=C(N/N=C/c1coc2ccccc2c1=O)c1cc2oc(-c3ccccc3)cc2[nH]1,90.5%
7,CCC(C)C1NC(=O)C(CC(C)C)NC(=O)C(C)NC(=O)C(C(C)C)NC(=O)C(CCCCN)NC(=O)C(CC(C)C)NC(=O)C(C(C)C)NC(=O)[C@H](C)NC(=O)C(C(C)CC)NC(=O)C(CCCN=C(N)N)NC(=O)C(CCCCN)NC(=O)C(CCCN=C(N)N)NC(=O)C(CCCCN)NC(=O)C([C@H](C)CC)NC(=O)C(CCCCN)NC1=O (stereo partly specified),15.3%
8,C=CCN(C)C,92%
9,CCC(CCCN1C(=O)c2ccccc2C1=O)Nc1cc(OC)cc2cccnc12 (stereo unspecified),97.2%
10,O=c1c(N=Nc2nccs2)c(-c2ccccc2)[nH]n1-c1nc(-c2ccccc2)cs1,53.1%
11,Cc1ccc(C(=O)Nc2ccc(CN3CCN(C)CC3)c(C(F)(F)F)c2)cc1C#Cc1cncc2ncccc12,-71.8% (active)
12,CCOC(=O)C1C(=O)C(=O)N(C(C)C)C1C(=O)OCC (stereo unspecified),106%
13,COc1cc2c(cc1OC)C(Cc1cc(OC)c(OC)cc1[N+](=O)[O-])=NCC2,92.8%
14,COc1ccc2c(c1)/C(=C1/S/C(=N/c3nnc(C)s3)NC1=O)C(=O)N2Cc1ccc(Br)cc1,31.8%
15,CCOP1(=O)CC(C)=C(Cl)C(P(=O)(O)O)C1 (stereo unspecified),102%
16,O=C(O)CC1Cc2ccccc2C1C(=O)O (stereo unspecified),105%
17,Nc1cc2c(cc1Br)[nH]c(=O)c1ccccc12,49.5%
18,CCc1ccc(C(=Nc2ccc(N(C)C(=O)CN3CCN(C)CC3)cc2)c2c(O)[nH]c3ccc(C(=O)OC)cc23)cc1,-17.4% (active)
19,N#CCCCCCCCCCCC#N,97%
20,O=C1CSC(c2ccccc2Cl)N1c1nnc(-c2ccncc2)o1 (stereo unspecified),93.2%
